VP16 counter = Gal4-VP16 reporter inhibition counter-screen; Drosophila S2 Gal4-VP16 UAS-luciferase, luminescence, 20 h; actives 3.5% (n = 310,000); Potency, µM (doses to about 53.6 µM), for the others: at the highest dose activity, negative = inhibition, usual class: inhibitors; AID 2546;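 note: Gal4-VP16 expression switched on by copper sulfate through the metallothionein promoter; nearly all actives have a fitted effect of over 50% in size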
KinaseGlo FLuc = counter-screen: inhibitors of Kinase-Glo firefly luciferase; Kinase-Glo luciferase, ATP luminescence, 8 min; Q27757; actives 0.28% (n = 200,000); AID 1379; Potency, µM (highest dose often 38.3 µM), without a hit: at the highest dose activity change, negative = inhibition, most hits filed as inhibitors; note: nearly all actives have a fitted effect of over 60% in size
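Inhibition of Kinase-Glo luciferase light generation was assessed at 10 uM ATP in pH 7.2 imidazole buffer, with luminescence measured after eight minutes at ambient temperature.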
RORg inh = ROR gamma (mouse) transcription inhibition | P51450 | actives 5.4% (n = 310,000) | AID 2551 | Drosophila S2 Gal4-RORgamma UAS-luciferase reporter, 20 h | Potency, µM (highest dose often 53.6 µM), for inactives: at the highest dose activity change, negative = inhibition, usual class: inhibitors; note: nearly all actives have a fitted effect of over 60% in size
Target sequence (P51450 whole entry, looked up, the tested form may be a part): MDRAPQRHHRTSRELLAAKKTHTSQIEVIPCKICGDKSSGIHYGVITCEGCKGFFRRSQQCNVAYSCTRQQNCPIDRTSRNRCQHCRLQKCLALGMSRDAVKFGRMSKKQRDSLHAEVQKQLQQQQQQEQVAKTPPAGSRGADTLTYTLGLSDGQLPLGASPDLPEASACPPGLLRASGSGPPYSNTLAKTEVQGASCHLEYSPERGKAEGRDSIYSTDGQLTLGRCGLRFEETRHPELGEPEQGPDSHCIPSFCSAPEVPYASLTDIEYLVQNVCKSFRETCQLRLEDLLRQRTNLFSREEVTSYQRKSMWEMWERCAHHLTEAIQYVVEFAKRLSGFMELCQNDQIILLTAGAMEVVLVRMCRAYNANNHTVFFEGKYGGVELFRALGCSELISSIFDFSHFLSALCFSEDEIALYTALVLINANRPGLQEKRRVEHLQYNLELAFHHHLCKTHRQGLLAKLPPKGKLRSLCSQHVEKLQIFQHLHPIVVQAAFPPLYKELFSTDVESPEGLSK
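Stable Schneider cell line, Gal4 DNA-binding domain fused to ROR gamma, UAS-luciferase. Cmpd 1 hr RT → CuSO4 700 uM final → 20 hr RT → luciferase reagent 10 min → luminescence.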
Numbers without * were called inactive; ! = not confirmed by another sample; [ ] = remark or other dose. Hits are enriched below; roughly 6.4% of the tested compounds scored in any of these assays. Calls come from the whole dose curve; as a rule, active = well fitted curve in the direction sought with a large enough effect; inconclusive = small, poorly fitted or top-dose-only effect, or another doubt; inactive = no such curve, though single readings can be large; an effect the other way counts as inactive or inconclusive. % is set by controls: 0 for no effect and ±100 for the full control effect; potency is the fitted concentration of half-maximal effect.

Results for Cc1ccc2nc(NC(=O)C3CC3C)sc2c1 (centres undefined) ?
VP16 counter: -13%; RORg inh: 7.1µM*

What do the screens show for `S=c1nc(NCc2ccc3c(c2)OCO3)c2ccccc2[nH]1`?
VP16 counter: inconclusive; RORg inh: 13µM*

What do the screens show for `O=C1CCCC(=O)N1c1ccc(NCCOCCO)c([N+](=O)[O-])c1`?
VP16 counter: 2%; KinaseGlo FLuc: -4%; RORg inh: -2%

How did COc1cccc(C(=O)N2CCN(Cc3nc(CC4CC4)no3)CC2)c1 do in these assays?
VP16 counter: -14%; RORg inh: 20%

What do the screens show for `Cc1ccc(OCC(=O)Nc2ccc(O)c(-c3nc4ccccc4o3)c2)cc1`?
VP16 counter: -5%; KinaseGlo FLuc: -2%; RORg inh: 0%

How did Cc1ccc(N(NC(=O)C(O)(c2ccccc2)c2ccccc2)C(=O)CCl)cc1 do in these assays?
VP16 counter: 7.9µM*; KinaseGlo FLuc: 0%; RORg inh: 6.3µM*

How did S=c1[nH]nc(COc2ccccc2)n1/N=C/c1ccccc1Cl do in these assays?
VP16 counter: 13µM*; RORg inh: 6.3µM*

How did O=C(CC1C(=O)NCCN1Cc1cccc(F)c1F)NCCCC1CCCC1 (centres undefined) do in these assays?
VP16 counter: -12%; RORg inh: 8%

How did COc1ccc(C(=O)NCCCNC(=O)c2cnccn2)cc1 do in these assays?
VP16 counter: 1%; RORg inh: -1%

How did C/C(=N\NC(=O)c1csc(C)c1C)c1ccc(Cl)s1 do in these assays?
VP16 counter: -3%; KinaseGlo FLuc: -2%; RORg inh: -7%

Results for Cc1ccc(S(=O)(=O)Nc2ccc(S(=O)(=O)Nc3ncccn3)cc2)cc1 ?
VP16 counter: -2%; KinaseGlo FLuc: -3%; RORg inh: -17%

Results for COc1cc(NC(=O)c2cccc(C)c2)ccc1NC(=O)c1cc2ccccc2o1 ?
VP16 counter: 13µM*; RORg inh: inconclusive

What do the screens show for `Clc1ccccc1C(c1ccccc1)(c1ccccc1)n1ccnc1`?
VP16 counter: inconclusive; KinaseGlo FLuc: -2%; RORg inh: 6.3µM*!

What do the screens show for `CC12CC(c3ccccc3O1)C(/C(N)=N/NC(=O)c1ccc(F)cc1)C(=O)N2` (centres undefined)?
VP16 counter: inconclusive; KinaseGlo FLuc: -1%; RORg inh: 4.5µM*

Results for CN1C(=O)C(C)(C)c2cc(S(=O)(=O)N3CCC(C(=O)NCc4ccccc4Cl)CC3)ccc21 ?
VP16 counter: -26%; RORg inh: 10%

How did O=C(Nc1cccc(O)c1)c1cccc(S(=O)(=O)Nc2cccc(O)c2)c1 do in these assays?
VP16 counter: -1%; RORg inh: -14%

How did CCN(CC)c1ccc(/C=N/NC(=O)c2cccc(S(=O)(=O)Nc3ccccc3OC)c2)cc1 do in these assays?
VP16 counter: 8.9µM*; KinaseGlo FLuc: -2%; RORg inh: 6.3µM*

Results for O=C1CC(C2CCCO2)C(=O)N1c1ccc(Cl)c(Cl)c1 (centres undefined) ?
VP16 counter: 11µM*; KinaseGlo FLuc: -1%; RORg inh: inconclusive

What do the screens show for `Cc1cc(C)cc(NC(=S)N2CCC(NC(=O)c3ccco3)CC2)c1`?
VP16 counter: 5%; RORg inh: -27%

What do the screens show for `COc1ccc(CCC(=O)Nc2nc3ccccc3[nH]2)cc1`?
VP16 counter: 16%; KinaseGlo FLuc: -1%; RORg inh: 13%

How did Nc1nc(=S)[nH]c2c1C1(CCCC1)Cc1ccccc1-2 do in these assays?
VP16 counter: 8.9µM*; KinaseGlo FLuc: -2%; RORg inh: 6.3µM*

What do the screens show for `O=[N+]([O-])c1cccnc1NCc1cccs1`?
VP16 counter: 26%; KinaseGlo FLuc: 0%; RORg inh: 29%

What do the screens show for `COc1cccc(NC(=O)CSc2nnc(-c3cc(C)n(-c4ccccc4)c3C)o2)c1`?
VP16 counter: 11µM*; KinaseGlo FLuc: -2%; RORg inh: 10µM*

What do the screens show for `O=C(NC1CCCCCC1)C(=O)NC1CCCC1`?
VP16 counter: -5%; KinaseGlo FLuc: -2%; RORg inh: 25%

Results for CSc1sccc1/C=N/NC(=O)c1ccncc1 ?
VP16 counter: -28%; KinaseGlo FLuc: -4%; RORg inh: inconclusive

What do the screens show for `O=C(CN1CCN(C(=O)C2COc3ccccc3O2)CC1)Nc1ccc(F)cc1` (centres undefined)?
VP16 counter: -1%; RORg inh: 2%

How did Cc1cc(Cl)ccc1OCCCC(=O)Nc1ccc(S(=O)(=O)Nc2ncccn2)cc1 do in these assays?
VP16 counter: -3%; RORg inh: 25%

What do the screens show for `COc1ccccc1NC(=O)NCc1ccco1`?
VP16 counter: -10%; KinaseGlo FLuc: -1%; RORg inh: 1%

Results for COc1ccc(/C=C/C(=O)NC(=S)NNC(=O)c2cccs2)cc1 ?
VP16 counter: 22µM*; KinaseGlo FLuc: 1%; RORg inh: 2µM*

Results for CC(=O)Nc1cnc(NC(=O)c2cccc(F)c2)cc1C ?
VP16 counter: inconclusive; KinaseGlo FLuc: -20%; RORg inh: 4µM*

Results for O=C(N/N=C/c1cccn1-c1ccccc1)c1ccncc1 ?
VP16 counter: 20µM*; KinaseGlo FLuc: -3%; RORg inh: 3.5µM*

What do the screens show for `COc1ccc(-c2cc([C@H](O)C3CCCCN3)c3ccccc3n2)cc1` (some centres undefined)?
KinaseGlo FLuc: -25%[7.66 µM]

What do the screens show for `Cc1c(N(C)S(=O)(=O)c2cccc(C(=O)NC(C)C)c2)c(=O)n(-c2ccccc2)n1C`?
VP16 counter: -20%; RORg inh: 40%

What do the screens show for `CCCCSc1cnn(-c2ccccc2)c(=O)c1SCCCC`?
VP16 counter: 14µM*; KinaseGlo FLuc: -1%; RORg inh: inconclusive

Results for Fc1cccc(Cl)c1CNCc1cccnc1 ?
VP16 counter: 8%; RORg inh: -4%

How did O=C(Nc1ccccc1)c1ccc(S(=O)(=O)N2CCCC2)cc1 do in these assays?
VP16 counter: 2%; KinaseGlo FLuc: 2%; RORg inh: 13%

What do the screens show for `COc1ccc(NC(=O)/C(Cl)=C(/Cl)S(=O)(=O)Cc2ccccc2)cn1`?
VP16 counter: 3.2µM*; KinaseGlo FLuc: 0%; RORg inh: inconclusive

What do the screens show for `Cc1ccc(S(=O)(=O)NCC2CCC(C(=O)NC3CCCCC3)CC2)cc1` (centres undefined)?
VP16 counter: -3%; RORg inh: -12%

Results for COc1ccc(-c2nc(C)c(C(C)=O)n2O)cc1 ?
VP16 counter: -8%; KinaseGlo FLuc: -29%; RORg inh: -5%

Results for O=C(NN1CCOCC1)C12CC3CC(CC(C3)C1)C2 ?
VP16 counter: -5%; KinaseGlo FLuc: -2%; RORg inh: -2%

How did COc1ccc(CNC(=O)CCCNC(=O)c2ccc(Cl)cc2)cc1OC do in these assays?
VP16 counter: -4%; RORg inh: -4%

What do the screens show for `OCC1OC(/C=C\c2ccccc2)C=CC1Oc1ccc2c(c1)OCO2` (centres undefined)?
VP16 counter: 8%[10 µM]; RORg inh: 33%[10 µM]

What do the screens show for `COc1cccc(Oc2nnnn2-c2ccccc2)c1`?
VP16 counter: 21%; RORg inh: -3%

What do the screens show for `C=CCN(C(=O)CNC(=O)c1ccco1)C(C(=O)NC1CCCC1)c1ccc(OC)cc1` (centres undefined)?
VP16 counter: 1%; RORg inh: 28%

What do the screens show for `Clc1cccc(Nc2c3c(nc4ncnn24)CCC3)c1`?
VP16 counter: -3%[0.365 µM]; KinaseGlo FLuc: 6%; RORg inh: inconclusive

Source: PubChem BioAssay (National Center for Advancing Translational Sciences (NCATS))
